Source: PubChem
Tau fluor cs: counter-screen for tau fibril formation inhibitors | AID 1463 | tau K18 P301L Alexa594 fluorescence, heparin fibrillization | actives 0.93% (n = 280,000) | Potency, µM (titrated, usually from 57.7 µM); further: nearly all actives have a fitted effect of over 55% in size
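Human K18 P301L tau (15 uM unlabeled plus 0.24 uM Alexa 594-labeled, final) in 100 mM sodium acetate pH 7 was mixed with compound and 20 uM heparin and incubated 6 hr at 37 C.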
Tau fibril ThT: inhibitors of human tau fibril formation, thioflavin T binding; P10636; recombinant tau K18 P301L (four-repeat tau fragment), heparin-induced fibrillization, ThT fluorescence; Potency, µM (top dose mostly 57.4 µM), hits mostly inhibitors; actives 2.1% (n = 270,000); further: nearly all actives have a fitted effect of over 55% in size
Target sequence (P10636 561-689 P618L limits assumed): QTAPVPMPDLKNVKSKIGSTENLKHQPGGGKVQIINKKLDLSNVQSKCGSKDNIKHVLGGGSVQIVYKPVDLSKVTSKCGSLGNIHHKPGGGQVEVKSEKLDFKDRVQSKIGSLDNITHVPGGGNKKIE
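Heparin-induced fibrillization of the P301L-mutant K18 repeat-domain fragment of human tau was followed by ThT binding in quantitative high-throughput format.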
Sfp inh: blocks B. subtilis Sfp PPTase activity; Biochemical Sfp PPTase activity, qHTS; Q9F4F7; Potency, µM, usual class: inhibitors; AID 1490; actives 3.5% (n = 310,000);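 further: the enzyme is Sfp with the accession as filed and its product quenches rhodamine fluorescence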
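Buffer: 50 mM Hepes-Na pH 7.6, 10 mM MgCl2, 0.01% Nonidet P-40, 0.01% BSA. Enzyme 15 nM, pre-exposed to compound 15 min; substrates then added and fluorescence change tracked over 30 min.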
KDM4E inh: blocks human JMJD2E demethylase activity; actives 1.6% (n = 230,000); Potency, µM (doses to about 57.1 µM), hits mostly inhibitors; JMJD2E catalytic domain, FDH-coupled NADH fluorescence (FDH is formaldehyde dehydrogenase); further: nearly all actives have a fitted effect of over 50% in size
Target sequence (B2RXH2 1-337 limits assumed): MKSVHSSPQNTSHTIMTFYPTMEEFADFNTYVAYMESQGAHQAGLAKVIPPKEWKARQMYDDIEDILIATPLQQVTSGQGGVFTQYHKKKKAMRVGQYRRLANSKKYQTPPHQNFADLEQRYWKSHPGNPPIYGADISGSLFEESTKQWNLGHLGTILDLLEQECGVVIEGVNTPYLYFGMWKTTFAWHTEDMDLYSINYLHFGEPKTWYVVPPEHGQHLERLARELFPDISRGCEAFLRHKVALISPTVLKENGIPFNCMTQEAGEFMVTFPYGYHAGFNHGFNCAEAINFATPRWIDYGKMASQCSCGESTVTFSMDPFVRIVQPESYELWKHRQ
Tau fibril FP: inhibitors of human tau fibril formation; P10636; K18 P301L tau heparin fibrillization, Alexa594 FP, 6 h; Potency, µM (doses to about 57.7 µM), hits mostly inhibitors; actives 0.39% (n = 280,000); AID 1468; further: nearly all actives have a fitted effect of over 55% in size
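Human K18 P301L fragment (15 uM unlabeled plus 0.24 uM Alexa 594-labeled) in 100 mM sodium acetate pH 7 with compound, aggregation induced by 20 uM heparin for 6 hr at 37 C. ThT (30 uM) added for 1 hr, then Alexa 594 FP read.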
FBPA coupling cs: inhibits coupling enzyme system, counter-screen for aldolase hits. activity change, negative = inhibition, % at 58.2 µM, hits read low. AID 2472. coupling enzyme system counterscreen, AmpLite Red fluorescence. actives 0.67% (n = 290,000); in the data active means activity change below about -30%
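Final compound at 57.5 uM, incubated 10 min at RT with coupling enzyme reagent (glyceraldehyde-3-phosphate), then 20 min with substrate and AmpLite Red detection. Fluorescence read at 525/598 nm; tests interference with the coupling assay, not aldolase inhibition.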
Hits are given with their value; 0 = inactive; ? = inconclusive; - = no result given; ! = a repeat was not active; [ ] = remark or other dose. Most compounds without a hit are left out; they make up all but 5.3% or so of the library. Unless noted, the call rests on the fitted dose curve; in most records, active means well fitted curve in the direction sought with a large enough effect; inconclusive means small, poorly fitted or top-dose-only effect, or another doubt; inactive means no such curve, though single readings can be large; an effect the other way counts as inactive or inconclusive.

SMILES | Tau fluor cs | Tau fibril ThT | Sfp inh | KDM4E inh | Tau fibril FP | FBPA coupling cs
CC(C)CSc1nc2c(c(=O)[nH]c(=O)n2C)n1CC(O)COc1cccc2ccccc12 (centres undefined) | 0 | ? | 28µM | 0 | ? | 0
O=C(O)CC(O)CC(O)/C=C/c1c(C2CC2)nc2ccccc2c1-c1ccc(F)cc1 (centres undefined) | - | - | 0 | - | - | -
COc1cc(-c2nc3ccccn3c2/N=C/c2ccccc2)ccc1O | 0 | ? | 0 | ? | 0 | 0
COC(=O)c1ccc(/C=C(\C#N)c2ccccn2)cc1 | 0 | ? | 0 | ? | 0 | 0
CC1CCc2c(sc(/N=C/c3ccco3)c2C(N)=O)C1 (centres undefined) | 0 | ? | 0 | ? | ? | 0
Cn1c(-n2cccc2)c(-c2c(-c3ccc(F)cc3)[nH]c3c2c(=O)n(C)c(=O)n3C)c(=O)n(C)c1=O | 0 | 0 | - | - | 0 | -
O=C(OCc1cc(=O)n2c(n1)sc1ccccc12)c1cccc(O)c1 | 0 | ? | 0 | ? | 0 | 0
COc1cccc(-c2nn(-c3ccccc3)cc2C(=O)Nc2nccs2)c1 | ? | 0 | 0 | 0 | 28µM | 0
CCOC(=O)C1=C(C)N=c2s/c(=C/c3ccco3)c(=O)n2C1c1cccc(OC)c1 (centres undefined) | 0 | 14.1µM | 39.8µM | 0 | ? | 0
CCCCc1ccc(C2C(C#N)=C(N)SC(N)=C2C#N)s1 | 25µM[quencher] | 25µM | 56µM | 0 | ? | 0
Nc1nonc1NC(=O)NN=C1CCCCC1 | 0 | 0 | 35.5µM | 0 | 0 | 0
CCOc1ccc(C(CC(=O)Nc2cc(C)c(Cl)cc2OC)N2Cc3ccccc3C2=O)cc1OC (centres undefined) | 0 | 0 | - | - | 0 | -
Cc1nc(C)c(-c2csc(Nc3ccc(F)cc3)n2)s1 | 20µM[quencher] | ? | 0 | ? | ? | 0
COc1ccc(C2C=C3CN(C(=O)OC(C)(C)C)S(=O)(=O)C3CC2OC(=O)c2cccc(C)c2)cc1 (centres undefined) | - | - | 0 | - | - | 0
COc1ccccc1NC(=O)CN1CCCCC1 | 0 | 0 | 0 | 0 | 0 | 0
Cc1c(C#N)c(O)n(CCO)c(=O)c1N=Nc1ccc(S(N)(=O)=O)cc1 | 0 | 13µM | 0 | 0 | 0 | 0
CCN(CC)c1ccc(NC(=O)c2sc3nc(-c4ccccc4)cn3c2C)cc1 | ? | 2.2µM | - | - | 0 | -
CCSC1=NC(=O)/C(=C2/C=Cc3ccccc3N2CC)S1 | ? | 7.1µM | ? | 0 | 0 | 0
O=C(CCNNC(=O)c1ccncc1)NCc1ccccc1 | 0 | 0 | 0 | 8.91µM! | 0 | 0
COc1ccccc1NC(=O)c1c(NCc2ccc(C)o2)sc2c1CCCCC2 | ? | 25.1µM | - | - | ? | -
COc1ccc(N=C2NC(=O)/C(=C\c3ccco3)S2)cc1 | ? | 10µM | ? | ? | 0 | 0
Fc1ccc(N2CCN(C3=Nc4cccc5cccc3c45)CC2)cc1 | 0 | 4.5µM | 0 | 0 | 0 | 0
CCc1ccc(OCC(=O)NC(=S)Nc2cccc(CO)c2)c(Br)c1 | ? | ? | 25µM | 0 | ? | 0
COC(=O)C1=C(C)NC(C)=C(C(=O)OCCNCc2ccccc2)C1c1cccc([N+](=O)[O-])c1 (centres undefined) | ? | ? | 0 | - | 0 | 0
COc1cc(OC)c2c(c1)OC(=O)CC2c1ccccc1OC (centres undefined) | 0 | 0 | 0 | - | 0 | 0
SMILES | Tau fluor cs | Tau fibril ThT | Sfp inh | KDM4E inh | Tau fibril FP | FBPA coupling cs
CCCC[C@H]1C2=C3[C@@H](CC(C(=O)OC)=C[C@@H](C(=O)OC)[C@H]3C(C)(C)C2=O)n2c(=O)n(C)c(=O)n21 | - | - | 0 | - | - | 0
Cc1cc(N/N=C/c2ccc3c(c2)OCO3)nc2ccccc12 | 0 | - | 20µM | ? | 0 | 0
CN1CCc2cc(Cl)c(O)cc2C(c2ccccc2)C1 (centres undefined) | 0 | 0 | - | 0 | 0 | -
COc1ccc(-c2nc(CN3CCC(C(=O)NCCCN4CCN(c5ccccc5F)CC4)CC3)c(C)o2)cc1OC | 0 | 0 | - | - | 0 | -
CCOC(=O)c1ccc(NC(=O)C(CC)Sc2nc3ccncc3[nH]2)cc1 (centres undefined) | 0 | 0 | - | - | 0 | -
N#C/C(=C\c1ccc(O)c(O)c1)C(=O)c1ccc(O)c(O)c1 | 0 | ? | - | 2.5µM | 0 | -
CCCCNc1nc2c(c(=O)n(Cc3ccc(Cl)c(Cl)c3)c(=O)n2C)n1C | 11.2µM[quencher] | ? | - | - | ? | -
COc1cc(OC)c(NC(=O)CN2CCCN(Cc3ccccc3C)S2(=O)=O)cc1Cl | 0 | 0 | - | - | 0 | -
O=C(CN(Cc1ccc2c(c1)OCO2)C(=O)CSc1nc2ccccc2o1)NC1CCCCC1 | 0 | 0 | 79µM | 0 | 0 | 0
CCc1ccc(OCC(=O)N/N=C(\C)c2ccc3c(c2)OCCO3)cc1 | 0 | ? | 56.2µM | 0 | 0 | 0
CCOc1ccc2nc(/N=C/c3c(C)[nH]n(-c4ccccc4)c3=O)sc2c1 | ? | 14µM | 10µM | 0 | ? | 0
